Measured values: PubChem BioAssay (NCATS)
Inconclusive results are not listed. Values without a mark were called inactive. The call rests on the fitted dose curve; in most records, active means well fitted inhibition curve with a large enough effect; inconclusive means small, poorly fitted or top-dose-only effect; inactive means flat fitted curve, though single readings scatter.

Biological target: Calcium and integrin-binding protein 1 (Homo sapiens) (UniProt Q99828)
Assay: Primary qHTS for Identification of Calcium Integrin Binding Protein 1 (CIB1) Competitor (AID 1508620); further: top concentration of the series differs between compounds
Conditions: CIB1-GST / FITC-alphaIIb peptide fluorescence polarization; series mostly up to 114 µM; activity change, negative = inhibition: at the top concentration
Procedure, shortened: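 Fluorescence polarization competition: GST-tagged CIB1 (1 uM final) preincubated with compound 15 min at room temperature, then FITC-labelled alphaIIb peptide (100 nM final) added. After 15 min at room temperature, polarization read at Ex 480/Em 540.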
On the % scale 0 is the no-effect control and ±100 the full control effect.

Calcium and integrin-binding protein 1 (Homo sapiens), sequence (Q99828 whole entry, looked up): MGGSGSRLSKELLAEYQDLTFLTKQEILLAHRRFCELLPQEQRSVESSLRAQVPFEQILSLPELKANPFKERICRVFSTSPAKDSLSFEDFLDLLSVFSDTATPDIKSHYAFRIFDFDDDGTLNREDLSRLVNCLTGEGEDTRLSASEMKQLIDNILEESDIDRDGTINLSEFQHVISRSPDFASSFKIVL

Going from `Cc1ccnc(NC(=S)Nc2cccc(C(F)(F)F)c2)c1` to `Cc1cc(C)nc(NC(=S)N2CCN(c3nccc(C(F)(F)F)n3)CC2)c1`, the “activity change, negative = inhibition” value falls from -5.3% to -12.7%.

First: Cc1ccc(NS(=O)(=O)c2cc3c(cc2C)NC(=O)CO3)cc1C
Second: COc1ccc(NS(=O)(=O)c2ccccc2C(=O)O)cc1
The “activity change, negative = inhibition” value of the first is higher: 0.574% for the first, -5.1% for the second.

Compared with `COc1ccc(C2Nc3ccccc3C(=O)N2Cc2ccco2)cc1COc1ccc(N)cc1` (stereo unspecified), `N=c1c2c(ccn1CCc1ccccc1)Oc1ccc3ccccc3c1C2c1ccccc1` (stereo unspecified) is higher in “activity change, negative = inhibition” value: -18.7% for the first, 14.2% for the second.

First: Cc1cc(C)nc(NC(=S)N2CCN(c3ccc4ncccc4c3[N+](=O)[O-])CC2)c1
Second: Cc1cc(C)nc(NC(=S)N2CCN(c3cnc4nccn4c3)CC2)c1
The “activity change, negative = inhibition” value of the first is lower: -13.2% for the first, -3.15% for the second.

First: O=S(=O)(NC1CCCC(NS(=O)(=O)c2c(F)cccc2F)C1)c1ccc2c(c1)OCCO2 (stereo unspecified)
Second: FC(F)(F)c1cc(-c2ccc(CNc3nc(C4CCCC4)nc4ccccc34)cc2)ccn1
The “activity change, negative = inhibition” value of the first is lower: -1.73% for the first, 18.9% for the second.

Compared with `Cc1cnc(-c2ccccc2C(C)C)nc1NCC1CCN(C2COC2)CC1`, `COC(=O)c1ccccc1-c1ccc(/C=c2\sc3nc4cc(Br)cnc4n3c2=O)o1` is higher in “activity change, negative = inhibition” value: 1.25% for the first, 82.8% for the second.

Going from `Cn1c2cc(C#N)sc2c2cnn(Cc3ccc(F)cc3)c(=O)c21` to `O=C(CCc1ccccc1Br)NCCc1nc2ccccc2[nH]1`, the “activity change, negative = inhibition” value falls from 1.78% to 0.113%.

For `O=C(CSc1nnc(-c2cccc([S+](=O)([O-])N3CCCC3)c2)n1-c1ccccc1)Nc1ccc(Br)cc1`, the “activity change, negative = inhibition” value was 13.7%.

`COc1cc(O)c(C(CC(=O)N2CCC(Cc3ccccc3)CC2)c2ccc(OC)c(OC)c2)c(OC)c1` (stereo unspecified) was tested, and the “activity change, negative = inhibition” value was 4.43% [at 228 µM].
